Test results: PubChem BioAssay (NCATS)
Results filed as inconclusive are left out. Calls of active or inactive are those of the source. Calls come from the whole dose curve; as a rule, active = well fitted inhibition curve with a large enough effect; inconclusive = small, poorly fitted or top-dose-only effect; inactive = flat fitted curve, though single readings scatter.

Key:
[1] = qHTS profiling for inhibitors of Plasmodium falciparum proliferation (AID 504749);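 note: 0% = DMSO vehicle and full inhibition = artemisinin control; nearly all actives have a fitted effect of over 60% in size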; conditions: P. falciparum in erythrocytes, SYBR Green DNA, 72 h, at 28.7 µM (top of the series)
Method in brief: (§1)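 P. falciparum-infected erythrocytes (0.3% parasitemia, 2.5% hematocrit final) were exposed to compounds for 72 h at 37 C in 5% CO2, then lysed with SYBR Green buffer overnight at room temperature; parasite DNA fluorescence was normalized to artemisinin and DMSO controls.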

3D7 = test: as above; conditions: P. falciparum in erythrocytes, SYBR Green DNA, 72 h; series mostly up to 28.7 µM
Method in brief: as §1

7G8 = test: as above; conditions: P. falciparum in erythrocytes, SYBR Green DNA, 72 h; series mostly up to 28.7 µM
Method in brief: as §1

AA1029 = test: as above; conditions: P. falciparum in erythrocytes, SYBR Green DNA, 72 h; series mostly up to 28.7 µM
Method in brief: as §1

AS120 = test: as above; conditions: P. falciparum in erythrocytes, SYBR Green DNA, 72 h; series mostly up to 28.7 µM
Method in brief: as §1

ATS189 = test: as above; conditions: P. falciparum in erythrocytes, SYBR Green DNA, 72 h; series mostly up to 28.7 µM
Method in brief: as §1

ATS95 = test: as above; conditions: P. falciparum in erythrocytes, SYBR Green DNA, 72 h; series mostly up to 28.7 µM
Method in brief: as §1

C2A = test: as above; conditions: P. falciparum in erythrocytes, SYBR Green DNA, 72 h; series mostly up to 28.7 µM
Method in brief: as §1

CP185 = test: as above; conditions: P. falciparum in erythrocytes, SYBR Green DNA, 72 h; series mostly up to 28.7 µM
Method in brief: as §1

CP191 = test: as above; conditions: P. falciparum in erythrocytes, SYBR Green DNA, 72 h; series mostly up to 28.7 µM
Method in brief: as §1

CP192 = test: as above; conditions: P. falciparum in erythrocytes, SYBR Green DNA, 72 h; series mostly up to 28.7 µM
Method in brief: as §1

CP194 = test: as above; conditions: P. falciparum in erythrocytes, SYBR Green DNA, 72 h; series mostly up to 28.7 µM
Method in brief: as §1

CP201 = test: as above; conditions: P. falciparum in erythrocytes, SYBR Green DNA, 72 h; series mostly up to 28.7 µM
Method in brief: as §1

CP203 = test: as above; conditions: P. falciparum in erythrocytes, SYBR Green DNA, 72 h; series mostly up to 28.7 µM
Method in brief: as §1

CP211 = test: as above; conditions: P. falciparum in erythrocytes, SYBR Green DNA, 72 h; series mostly up to 28.7 µM
Method in brief: as §1

CP215 = test: as above; conditions: P. falciparum in erythrocytes, SYBR Green DNA, 72 h; series mostly up to 28.7 µM
Method in brief: as §1

CP217 = test: as above; conditions: P. falciparum in erythrocytes, SYBR Green DNA, 72 h; series mostly up to 28.7 µM
Method in brief: as §1

CP237 = test: as above; conditions: P. falciparum in erythrocytes, SYBR Green DNA, 72 h; series mostly up to 28.7 µM
Method in brief: as §1

CP238 = test: as above; conditions: P. falciparum in erythrocytes, SYBR Green DNA, 72 h; series mostly up to 28.7 µM
Method in brief: as §1

CP247 = test: as above; conditions: P. falciparum in erythrocytes, SYBR Green DNA, 72 h; series mostly up to 28.7 µM
Method in brief: as §1

CC(C)O
inactive: activity, negative = inhibition ([1]; parasite line A) 2.73% | activity, negative = inhibition ([1]; parasite line B) 13.2% | Potency (3D7) | Potency (7G8) | Potency (AA1029) | Potency (AS120) | Potency (ATS189) | Potency (ATS95) | Potency (C2A) | Potency (CP185) | Potency (CP191) | Potency (CP192) | Potency (CP194) | Potency (CP201) | Potency (CP203) | Potency (CP211) | Potency (CP215) | Potency (CP217) | Potency (CP237) | Potency (CP238) | Potency (CP247)

C=Cc1ccc(S(=O)(=O)O)cc1
inactive: activity, negative = inhibition ([1]; parasite line A) 12.2% | activity, negative = inhibition ([1]; parasite line B) -6.31% | Potency (3D7) | Potency (7G8) | Potency (AA1029) | Potency (AS120) | Potency (ATS189) | Potency (ATS95) | Potency (C2A) | Potency (CP185) | Potency (CP191) | Potency (CP192) | Potency (CP194) | Potency (CP201) | Potency (CP203) | Potency (CP211) | Potency (CP215) | Potency (CP217) | Potency (CP237) | Potency (CP238) | Potency (CP247)

CN(C)C=Nc1c(I)cc(I)c(CCC(=O)O)c1I
inactive: activity, negative = inhibition ([1]; parasite line A) 0.723% | activity, negative = inhibition ([1]; parasite line B) 1.95% | Potency (3D7) | Potency (7G8) | Potency (AA1029) | Potency (AS120) | Potency (ATS189) | Potency (ATS95) | Potency (C2A) | Potency (CP185) | Potency (CP191) | Potency (CP192) | Potency (CP194) | Potency (CP201) | Potency (CP203) | Potency (CP211) | Potency (CP215) | Potency (CP217) | Potency (CP237) | Potency (CP238) | Potency (CP247)

CCN(CC)CCOc1ccccc1OC
inactive: activity, negative = inhibition ([1]; parasite line A) -4.79% | activity, negative = inhibition ([1]; parasite line B) -3.67% | Potency (3D7) | Potency (7G8) | Potency (AA1029) | Potency (AS120) | Potency (ATS189) | Potency (ATS95) | Potency (C2A) | Potency (CP185) | Potency (CP191) | Potency (CP192) | Potency (CP194) | Potency (CP201) | Potency (CP203) | Potency (CP211) | Potency (CP215) | Potency (CP217) | Potency (CP237) | Potency (CP238) | Potency (CP247)

NCC(O)CC(=O)O (centres undefined)
inactive: activity, negative = inhibition ([1]; parasite line A) 13% | activity, negative = inhibition ([1]; parasite line B) 3.91% | Potency (3D7) | Potency (7G8) | Potency (AA1029) | Potency (AS120) | Potency (ATS189) | Potency (ATS95) | Potency (C2A) | Potency (CP185) | Potency (CP191) | Potency (CP192) | Potency (CP194) | Potency (CP201) | Potency (CP203) | Potency (CP211) | Potency (CP215) | Potency (CP217) | Potency (CP237) | Potency (CP238) | Potency (CP247)

COc1ccc(C(=O)CCC(=O)O)c2ccccc12
inactive: activity, negative = inhibition ([1]; parasite line A) 16.4% | activity, negative = inhibition ([1]; parasite line B) 8.35% | Potency (3D7) | Potency (7G8) | Potency (AA1029) | Potency (AS120) | Potency (ATS189) | Potency (ATS95) | Potency (C2A) | Potency (CP185) | Potency (CP191) | Potency (CP192) | Potency (CP194) | Potency (CP201) | Potency (CP203) | Potency (CP211) | Potency (CP215) | Potency (CP217) | Potency (CP237) | Potency (CP238)

Cc1ncc(COP(=O)(O)O)c(CN)c1O
inactive: activity, negative = inhibition ([1]; parasite line A) -3.16% | activity, negative = inhibition ([1]; parasite line B) 3.16% | Potency (3D7) | Potency (7G8) | Potency (AA1029) | Potency (AS120) | Potency (ATS189) | Potency (ATS95) | Potency (C2A) | Potency (CP185) | Potency (CP191) | Potency (CP192) | Potency (CP194) | Potency (CP201) | Potency (CP203) | Potency (CP211) | Potency (CP215) | Potency (CP217) | Potency (CP237) | Potency (CP238)

O=C(CCCCCCCCCCCCC1CCCC1)Nc1ccc(S(=O)(=O)c2ccc(NC(=O)CCCCCCCCCCCCC3CCCC3)cc2)cc1
inactive: activity, negative = inhibition ([1]; parasite line A) -2.51% | activity, negative = inhibition ([1]; parasite line B) 13.1% | Potency (3D7) | Potency (7G8) | Potency (AA1029) | Potency (AS120) | Potency (ATS189) | Potency (ATS95) | Potency (C2A) | Potency (CP185) | Potency (CP191) | Potency (CP192) | Potency (CP194) | Potency (CP201) | Potency (CP203) | Potency (CP211) | Potency (CP215) | Potency (CP217) | Potency (CP237) | Potency (CP238) | Potency (CP247)

CCOC(=O)[C@@H](N)CS
inactive: activity, negative = inhibition ([1]; parasite line A) -7.81% | activity, negative = inhibition ([1]; parasite line B) 16.4% | Potency (3D7) | Potency (7G8) | Potency (AA1029) | Potency (AS120) | Potency (ATS189) | Potency (ATS95) | Potency (C2A) | Potency (CP185) | Potency (CP191) | Potency (CP192) | Potency (CP194) | Potency (CP201) | Potency (CP203) | Potency (CP211) | Potency (CP215) | Potency (CP217) | Potency (CP237) | Potency (CP238) | Potency (CP247)

F[Si-2](F)(F)(F)(F)F
inactive: activity, negative = inhibition ([1]; parasite line A) 3.4% | activity, negative = inhibition ([1]; parasite line B) 19.2% | Potency (3D7) | Potency (7G8) | Potency (AA1029) | Potency (AS120) | Potency (ATS189) | Potency (ATS95) | Potency (C2A) | Potency (CP185) | Potency (CP191) | Potency (CP192) | Potency (CP194) | Potency (CP201) | Potency (CP203) | Potency (CP211) | Potency (CP215) | Potency (CP217) | Potency (CP237) | Potency (CP238) | Potency (CP247)

NC(=O)C1c2ccccc2CCc2ccccc21
inactive: activity, negative = inhibition ([1]; parasite line A) -4.87% | activity, negative = inhibition ([1]; parasite line B) 8.64% | Potency (3D7) | Potency (7G8) | Potency (AA1029) | Potency (AS120) | Potency (ATS189) | Potency (ATS95) | Potency (C2A) | Potency (CP185) | Potency (CP191) | Potency (CP192) | Potency (CP194) | Potency (CP201) | Potency (CP203) | Potency (CP211) | Potency (CP215) | Potency (CP217) | Potency (CP237) | Potency (CP238)

CC(C)=CCC/C(C)=C/CC/C(C)=C/CC/C=C(\C)CC/C=C(\C)CCC=C(C)C
inactive: activity, negative = inhibition ([1]; parasite line A) 0.919% | activity, negative = inhibition ([1]; parasite line B) 12.5% | Potency (3D7) | Potency (7G8) | Potency (AA1029) | Potency (AS120) | Potency (ATS189) | Potency (ATS95) | Potency (C2A) | Potency (CP185) | Potency (CP191) | Potency (CP192) | Potency (CP194) | Potency (CP201) | Potency (CP203) | Potency (CP211) | Potency (CP215) | Potency (CP217) | Potency (CP237) | Potency (CP238) | Potency (CP247)
